{"source": "PubChem BioAssay AID2599", "about": "(Sanford-Burnham Center for Chemical Genomics, 2010)", "note": "Out of some 330,000 compounds screened, about 5,800 (1.8%) were called active.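 Rule for the calls: active = inhibition above about 50% at the single tested dose (limit read from the data); inactive = the rest.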 For the sample, actives were picked, then their nearest neighbours and some compounds at random."}
{"target": "Sentrin-specific protease 6 (Homo sapiens) (UniProt Q9GZR1)", "sequence (Q9GZR1 628-1112 limits assumed)": "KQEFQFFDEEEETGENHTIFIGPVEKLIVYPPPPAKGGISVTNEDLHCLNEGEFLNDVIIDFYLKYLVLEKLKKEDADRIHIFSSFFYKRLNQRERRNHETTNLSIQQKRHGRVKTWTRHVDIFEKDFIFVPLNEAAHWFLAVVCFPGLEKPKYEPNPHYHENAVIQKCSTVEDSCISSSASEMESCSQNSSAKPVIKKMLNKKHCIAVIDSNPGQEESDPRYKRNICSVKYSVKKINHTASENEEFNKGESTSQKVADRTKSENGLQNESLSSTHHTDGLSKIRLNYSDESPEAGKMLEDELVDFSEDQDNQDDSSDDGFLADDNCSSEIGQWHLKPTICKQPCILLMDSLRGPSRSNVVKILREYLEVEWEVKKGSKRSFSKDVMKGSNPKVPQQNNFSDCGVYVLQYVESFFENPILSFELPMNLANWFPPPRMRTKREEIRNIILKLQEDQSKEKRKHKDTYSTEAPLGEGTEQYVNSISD", "experiment": "SENP6 protease inhibitors, primary screen, biochemical, luminescence, uHTS (AID 2599);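 note: plate controls were DMSO wells with enzyme for no effect and DMSO wells lacking enzyme for full effect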", "settings": "Recombinant SENP6 catalytic domain, aminoluciferin luminescence; at 10 µM; stronger effect = higher value"}
{"smiles": "CCCCCC(O)c1cccc(OCc2ccc3ccccc3n2)c1", "note": "(stereo not drawn)", "inhibition": "23% (inactive)"}
{"smiles": "COC(=O)c1ccc(/C=C/c2c(-c3ccc(OC)cc3)sc3ccccc23)cc1", "inhibition": "17.2% (inactive)"}
{"smiles": "COc1ccccc1-n1c(-c2cc(-c3ccco3)[nH]n2)n[nH]c1=S", "inhibition": "8.36% (inactive)"}
{"smiles": "CCOC(=O)C(C)n1cnc2sc(C)c(C)c2c1=O", "note": "(stereo not drawn)", "inhibition": "-17.3% (inactive)"}
{"smiles": "O=[N+]([O-])c1ccc(C=Nc2ccc(Cl)cc2Cl)s1", "inhibition": "57.5% (active)"}
{"smiles": "C/C(=N\\Nc1nc2ccccc2[nH]1)c1cccs1", "inhibition": "60.7% (active)"}
{"smiles": "O=C1c2ccccc2C(=O)N1Cc1cc(-c2ccccc2Cl)no1", "inhibition": "-13.7% (inactive)"}
{"smiles": "CC(C)C(=O)Nc1ccc(C(=O)NNC(=O)c2cccs2)cc1", "inhibition": "3.9% (inactive)"}
{"smiles": "CCOC(=O)C1C(=O)NCC1c1ccccc1", "note": "(stereo not drawn)", "inhibition": "-10.2% (inactive)"}
{"smiles": "CCOC(=O)C(CC)Sc1ncnc2c1nnn2-c1ccc(F)cc1", "note": "(stereo not drawn)", "inhibition": "-3.73% (inactive)"}
{"smiles": "O=C(NNc1cc(Cl)cc(Cl)c1)c1c(F)cccc1Cl", "inhibition": "-9.66% (inactive)"}
{"smiles": "Cc1c(C(=O)Nc2ccccc2)sc2nc3n(c(=O)c12)CCCCC3", "inhibition": "-15.7% (inactive)"}
{"smiles": "COc1ccc2oc(=O)cc(CN3CCOCC3)c2c1", "inhibition": "-0.296% (inactive)"}
{"smiles": "CC(C)n1cnc2c(NCc3ccccc3)cc(OCC3CCN(C)CC3)cc21", "inhibition": "77.9% (active)"}
{"smiles": "CC(=C/c1ccccc1)/C=N/NC(=O)c1cc(C)oc1C", "inhibition": "90.1% (active)"}
{"smiles": "CSC1=N/C(=C\\C=C\\c2cccs2)C(=O)S1", "inhibition": "77.8% (active)"}
{"smiles": "COc1ccc(N2C(=O)CCC(C(=O)Nc3ccccn3)C2c2ccc(OC)c(OC)c2)cc1", "note": "(stereo not drawn)", "inhibition": "-4.43% (inactive)"}
{"smiles": "CCc1ccc(C(=O)OCC(=O)NCC(F)(F)F)cc1", "inhibition": "-1.8% (inactive)"}
{"smiles": "Cc1c(Cl)cccc1NC(=O)NCCCN1CCCC1=O", "inhibition": "2.62% (inactive)"}
{"smiles": "COc1ccc(NC(=O)C2CCCN(S(=O)(=O)c3cccc4cccnc34)C2)cc1", "note": "(stereo not drawn)", "inhibition": "-2.53% (inactive)"}
{"smiles": "Cc1cc(NC(=O)COc2ccccc2C#N)no1", "inhibition": "4.16% (inactive)"}
{"smiles": "COc1ccc(C(=O)/C=C/Nc2ccccn2)cc1", "inhibition": "97.2% (active)"}
{"smiles": "N#C/C(=C(/O)Cc1cccc2ccccc12)c1nc2ccccc2s1", "inhibition": "1.83% (inactive)"}
{"smiles": "Cc1noc(/C=C/c2ccco2)c1S(=O)(=O)N1CCC(C(=O)N2CCc3ccccc32)CC1", "inhibition": "-4.32% (inactive)"}
{"smiles": "O=C(NC1CCCCC1)c1cc(C2CC2)on1", "inhibition": "-14.8% (inactive)"}
{"smiles": "Cc1cc2c(=O)n(C)c(SCC(=O)c3cc4ccccc4o3)nc2s1", "inhibition": "15.6% (inactive)"}
{"smiles": "CCN1C(=O)c2cccc3c(N)ccc1c23", "inhibition": "80.3% (active)"}
{"smiles": "Cc1cccc(NC(=O)c2cccnc2Cl)n1", "inhibition": "24.9% (inactive)"}
{"smiles": "O=C(CN1C(=O)CC(c2ccccc2)=Nc2ccccc21)NC1CCCCC1", "inhibition": "-12% (inactive)"}
{"smiles": "CCNc1nc(SCCOc2ccccc2)nc(N(C)C)n1", "inhibition": "-7.75% (inactive)"}
{"smiles": "Nc1ccc(S(=O)(=O)Nc2nccc(/C=C/c3ccc(Br)s3)n2)cc1", "inhibition": "4.55% (inactive)"}
{"smiles": "CN(C)C(=O)CSc1n[nH]c(-c2ccco2)n1", "inhibition": "0.308% (inactive)"}
{"smiles": "CCOc1ccc(NC(=S)NC(=O)/C=C/c2ccc(OC)cc2)c([N+](=O)[O-])c1", "inhibition": "-2.86% (inactive)"}
{"smiles": "Oc1ccc(Br)cc1/C=N/Nc1ccccn1", "inhibition": "14.9% (inactive)"}
{"smiles": "COc1cc(OC)cc(-c2nc(=S)n3ccsc3n2)c1", "inhibition": "-9.64% (inactive)"}
{"smiles": "COc1ccc(NC(=O)C2CCC(CNC(=O)[C@@H]3Cc4ccccc4CN3)CC2)cc1", "note": "(stereo partly drawn)", "inhibition": "-1.01% (inactive)"}
{"smiles": "CC1=CC(=C(C#N)c2nc3ccccc3s2)C=C(C)N1c1ccc(F)cc1F", "inhibition": "63.9% (active)"}
{"smiles": "CCOc1ccc2[nH]c(=O)c(C(c3nnnn3CCOC)N3CCOCC3)cc2c1", "note": "(stereo not drawn)", "inhibition": "7.39% (inactive)"}
{"smiles": "O=C(CN1CCN(c2cccc(Cl)c2)CC1)Nc1ccc(S(=O)(=O)N2CCOCC2)cc1", "inhibition": "5.09% (inactive)"}
{"smiles": "O=C(O)c1ccccc1-c1ccccc1C(=O)Nc1cccc2ccccc12", "inhibition": "-15.6% (inactive)"}
{"smiles": "CCc1nc2sc3c(Cl)ncnc3c2c2c1CCCC2", "inhibition": "-2.17% (inactive)"}
{"smiles": "Clc1ccc(-c2cc(-c3ccccn3)on2)c(Cl)c1", "inhibition": "95.1% (active)"}
{"smiles": "O=C(Nc1ccccc1)c1ccc2c(c1)OCO2", "inhibition": "85.1% (active)"}
{"smiles": "CCOC(=O)/C(C#N)=C/c1ccc(N2CCCCC2)cc1", "inhibition": "52.8% (active)"}
{"smiles": "COc1ccc(-c2csc(NC(=O)COC(=O)Cc3ccc(Cl)cc3Cl)n2)cc1", "inhibition": "20.8% (inactive)"}
{"smiles": "CCN(CC)CCn1c(/N=C/c2cc(Br)ccc2O)nc2ccccc21", "inhibition": "5.27% (inactive)"}
{"smiles": "CCN(C(=O)CSc1cccc[n+]1[O-])c1ccccc1", "inhibition": "-15.1% (inactive)"}
{"smiles": "Cc1ccc(/C(N)=N/OC(=O)COc2ccc(Cl)c(C)c2)cc1", "inhibition": "-9.12% (inactive)"}
{"smiles": "Cc1cccc(NC(=O)COc2ccc(Br)cc2C)n1", "inhibition": "69.2% (active)"}
{"smiles": "Cc1cccc2c(=O)n3c(nc12)CCCCC3", "inhibition": "9.44% (inactive)"}
{"smiles": "O=C(O)c1ccc2c(c1)C(=O)N(NC(=O)c1ccc(O)cc1)C2=O", "inhibition": "-2.08% (inactive)"}
{"smiles": "CNC(=S)N/N=C/c1ccc(OCc2ccccc2)c(Br)c1", "inhibition": "-0.485% (inactive)"}
{"smiles": "Cc1ccc(-n2[nH]c(C)c(/C=N/NC(=O)c3cccc([N+](=O)[O-])c3)c2=O)cc1C", "inhibition": "27.4% (inactive)"}
{"smiles": "CCOc1ccccc1C(=O)NC1CC2CCCC(C1)N2Cc1ccccc1", "note": "(stereo not drawn)", "inhibition": "7.09% (inactive)"}
{"smiles": "Cc1ccc(NC(=O)CCOc2ccccc2)cc1S(=O)(=O)Nc1ccccc1Cl", "inhibition": "1.1% (inactive)"}
{"smiles": "O=C(Nn1cnc2ccccc2c1=O)c1ccccc1", "inhibition": "-4.91% (inactive)"}
{"smiles": "CCN1CCN(C(=O)/C=C\\C(=O)O)CC1", "inhibition": "-13.9% (inactive)"}
{"smiles": "CCn1c(NC(=O)c2nn(C)cc2Br)nc2ccccc21", "inhibition": "-7.2% (inactive)"}
{"smiles": "COc1cc2ccccc2cc1C(=O)N1CCOCC1", "inhibition": "5.76% (inactive)"}
{"smiles": "Nn1c(Cc2cccc3ccccc23)nnc1SCC(=O)N1CC(=O)Nc2ccccc21", "inhibition": "-14.3% (inactive)"}
{"smiles": "CSCc1ccc(C(=O)Nc2cc(C)cc(C)c2)cc1", "inhibition": "86% (active)"}
{"smiles": "COc1ccc(-c2cn3ccc(C)cc3n2)cc1", "inhibition": "-9.63% (inactive)"}
{"smiles": "CC(=O)Nc1ccc(OCCC[n+]2cccc(C(=O)[O-])c2)cc1", "inhibition": "-17.4% (inactive)"}
